Test in all cases: protein-binding microarray (PBM); PBM: ~300 nM protein, 6 mM HEPES pH 7.8, 80 mM KCl, 0.5 mM EDTA, 0.5 mM EGTA, 6% glycerol, 35 ng/ul poly-dIdC, 1% milk, 1 h, room temperature; Ap Aiptasia and Nv Nematostella (sea anemones) / Co Capsaspora / Aq Amphimedon (sponge) / Dm Drosophila / Hu human; RHD is the Rel homology domain; high values mean tight binding
What all share (details): dsDNA, one strand shown

The target of one experiment is T1, GST-Ap-NF-kB RHD (Exaiptasia pallida (Aiptasia), UniProt A0A913YAJ5 2-422).
T1 sequence: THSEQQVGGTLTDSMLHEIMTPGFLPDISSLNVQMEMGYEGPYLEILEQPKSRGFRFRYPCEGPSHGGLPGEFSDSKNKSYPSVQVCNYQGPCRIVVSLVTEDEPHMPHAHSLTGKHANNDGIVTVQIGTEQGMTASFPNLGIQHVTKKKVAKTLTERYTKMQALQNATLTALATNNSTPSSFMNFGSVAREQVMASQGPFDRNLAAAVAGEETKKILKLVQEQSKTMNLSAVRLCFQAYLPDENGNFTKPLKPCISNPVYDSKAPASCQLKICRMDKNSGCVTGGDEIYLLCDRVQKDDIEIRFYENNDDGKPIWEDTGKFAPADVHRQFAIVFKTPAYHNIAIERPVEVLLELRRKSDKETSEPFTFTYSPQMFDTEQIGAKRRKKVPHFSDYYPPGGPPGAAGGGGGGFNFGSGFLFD

The next experiment has as its target T2, GST-Dm-Relish (Drosophila melanogaster, UniProt Q94527 99-473).
T2 sequence: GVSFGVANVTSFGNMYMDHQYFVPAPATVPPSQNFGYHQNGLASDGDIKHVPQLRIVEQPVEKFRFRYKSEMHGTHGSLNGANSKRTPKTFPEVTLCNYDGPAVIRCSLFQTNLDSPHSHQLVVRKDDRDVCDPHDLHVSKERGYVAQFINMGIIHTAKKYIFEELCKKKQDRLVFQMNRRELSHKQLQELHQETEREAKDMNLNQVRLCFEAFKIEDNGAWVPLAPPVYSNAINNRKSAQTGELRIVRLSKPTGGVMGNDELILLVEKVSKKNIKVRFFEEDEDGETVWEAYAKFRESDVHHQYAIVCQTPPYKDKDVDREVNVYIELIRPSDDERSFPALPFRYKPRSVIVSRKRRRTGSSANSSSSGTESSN

The target in another experiment is T3, GST-Aq-NF-kB (Amphimedon queenslandica, UniProt A9Y5G7 2-389).
T3 sequence: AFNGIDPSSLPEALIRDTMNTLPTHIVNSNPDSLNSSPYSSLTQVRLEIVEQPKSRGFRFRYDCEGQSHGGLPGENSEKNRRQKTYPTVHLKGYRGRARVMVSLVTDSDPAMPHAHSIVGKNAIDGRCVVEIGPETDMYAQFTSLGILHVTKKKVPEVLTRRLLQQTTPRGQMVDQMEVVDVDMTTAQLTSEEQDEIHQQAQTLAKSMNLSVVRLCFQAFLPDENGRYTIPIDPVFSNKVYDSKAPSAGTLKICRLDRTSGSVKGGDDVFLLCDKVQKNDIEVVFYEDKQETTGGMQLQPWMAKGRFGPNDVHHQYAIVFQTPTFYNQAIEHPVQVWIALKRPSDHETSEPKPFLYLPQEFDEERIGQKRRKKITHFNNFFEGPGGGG

For a further experiment, the target named is T4, GST-Co-NF-kB (Capsaspora owczarzaki, UniProt F1ARL5 200-546).
T4 sequence: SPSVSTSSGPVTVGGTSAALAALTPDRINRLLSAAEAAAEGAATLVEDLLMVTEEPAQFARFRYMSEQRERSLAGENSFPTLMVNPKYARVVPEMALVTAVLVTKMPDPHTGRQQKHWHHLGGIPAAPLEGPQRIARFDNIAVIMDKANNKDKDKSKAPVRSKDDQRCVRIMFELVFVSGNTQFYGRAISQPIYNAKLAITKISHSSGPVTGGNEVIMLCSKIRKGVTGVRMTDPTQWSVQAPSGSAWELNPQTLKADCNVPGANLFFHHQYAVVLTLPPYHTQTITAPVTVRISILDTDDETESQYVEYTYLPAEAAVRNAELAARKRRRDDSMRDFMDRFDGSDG

The target in experiment [1] is T5, GST-Nv-NF-kB (Cys allele) (Nematostella vectensis, UniProt E5G601 2-411).
T5 sequence: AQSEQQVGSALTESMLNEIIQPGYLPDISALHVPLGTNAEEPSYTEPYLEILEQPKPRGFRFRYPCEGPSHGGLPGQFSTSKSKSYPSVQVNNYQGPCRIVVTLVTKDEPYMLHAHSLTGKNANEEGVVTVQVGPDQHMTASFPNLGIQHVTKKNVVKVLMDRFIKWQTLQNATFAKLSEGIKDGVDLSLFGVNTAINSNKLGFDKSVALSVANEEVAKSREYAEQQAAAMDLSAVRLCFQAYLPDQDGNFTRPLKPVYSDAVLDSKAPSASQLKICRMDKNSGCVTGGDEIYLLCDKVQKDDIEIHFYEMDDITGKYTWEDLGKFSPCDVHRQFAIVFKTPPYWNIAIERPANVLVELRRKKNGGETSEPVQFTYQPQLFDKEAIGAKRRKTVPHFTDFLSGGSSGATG

With “CCGATTAACATCAAGGAATGCCCTGATGTTAATCGGGTCTTGATTCGCTTGACGCTGCTG”, the binding signal is 1.68 z-score with GST-Ap-NF-kB RHD, 1.35 z-score with GST-Dm-Relish and 2.68 z-score with GST-Aq-NF-kB.
“CCGATTAACATCAGGAATTCCTATGATGTTAATCGGGTCTTGATTCGCTTGACGCTGCTG”: the results for the binding signal with GST-Ap-NF-kB RHD, with GST-Dm-Relish and with GST-Aq-NF-kB were 1.1 z-score, 3.7 z-score and 2.07 z-score, respectively.
As to “CCGATTAACATCACGGGCACCCCTGATGTTAATCGGGTCTTGATTCGCTTGACGCTGCTG”, the binding signal with GST-Ap-NF-kB RHD came to 1.72 z-score; with GST-Co-NF-kB it was 1.34 z-score; with GST-Dm-Relish it was 2.01 z-score; with GST-Aq-NF-kB, 2.04 z-score.
“CCGATTAACATCAAGGAAAGCCCTGATGTTAATCGGGTCTTGATTCGCTTGACGCTGCTG”: the binding signal with GST-Ap-NF-kB RHD is 1.19 z-score; with GST-Dm-Relish it was 3.3 z-score; with GST-Aq-NF-kB it was 3.45 z-score.
The matching figures for “CCGATTAACATCAGGGCATCCCATGATGTTAATCGGGTCTTGATTCGCTTGACGCTGCTG”: 1.37 z-score, 5.99 z-score and 2.34 z-score.
Taken in the same sequence, the figures for “CCGATTAACATCACCGGAATTTCTGATGTTAATCGGGTCTTGATTCGCTTGACGCTGCTG” were 1.27 z-score, 1.58 z-score and 2.45 z-score.
Taken in the same sequence, the figures for “CCGATTAACATCAGGGATTAACATGATGTTAATCGGGTCTTGATTCGCTTGACGCTGCTG” were 1.77 z-score, 4.89 z-score and 1.83 z-score.
As to “CCGATTAACATCAGGAATCCCAATGATGTTAATCGGGTCTTGATTCGCTTGACGCTGCTG”, the binding signal with GST-Ap-NF-kB RHD is 1.71 z-score; in the experiment with GST-Dm-Relish, 7.14 z-score; with GST-Aq-NF-kB, 1.48 z-score.
With “CCGATTAACATCACGGGCTTTCCTGATGTTAATCGGGTCTTGATTCGCTTGACGCTGCTG”, the binding signal with GST-Ap-NF-kB RHD is 1.64 z-score; with GST-Dm-Relish it was 3.81 z-score; with GST-Aq-NF-kB, 4.66 z-score.
As for “CCGATTAACATCAAGAAATTTCCTGATGTTAATCGGGTCTTGATTCGCTTGACGCTGCTG”, the results for the binding signal (in experiment [1]; with GST-Aq-NF-kB) were 1.11 z-score and 2.06 z-score, respectively.
Taken in the same sequence, the figures for “CCGATTAACATCAGGGTCTTATATGATGTTAATCGGGTCTTGATTCGCTTGACGCTGCTG” were 1.26 z-score and 2.15 z-score.
Regarding “CCGATTAACATCAGGAGGTTCCCTGATGTTAATCGGGTCTTGATTCGCTTGACGCTGCTG”, the binding signal was 2.28 z-score in the experiment with GST-Ap-NF-kB RHD, 2.47 z-score with GST-Dm-Relish and 3.68 z-score with GST-Aq-NF-kB.
The matching figures for “CCGATTAACATCACGGAATGCCCTGATGTTAATCGGGTCTTGATTCGCTTGACGCTGCTG”: 1.03 z-score, 1.71 z-score and 2.6 z-score.
For “CCGATTAACATCAAGGGCATCCCTGATGTTAATCGGGTCTTGATTCGCTTGACGCTGCTG”, the binding signal amounted to 1.42 z-score with GST-Ap-NF-kB RHD, 5.6 z-score with GST-Dm-Relish and 2.86 z-score with GST-Aq-NF-kB.
Regarding “CCGATTAACATCAAGGAAATACCTGATGTTAATCGGGTCTTGATTCGCTTGACGCTGCTG”, the binding signal with GST-Ap-NF-kB RHD stood at 1.2 z-score; with GST-Dm-Relish, 3.3 z-score; with GST-Aq-NF-kB, 3.81 z-score.
Consider “CCGATTAACATCAGGGCATTCCATGATGTTAATCGGGTCTTGATTCGCTTGACGCTGCTG”, for which the binding signal with GST-Ap-NF-kB RHD came out at 1.14 z-score; with GST-Dm-Relish it was 1.84 z-score; with GST-Aq-NF-kB, 2.1 z-score.
Turning to “CCGATTAACATCATGGGGGGGAATGATGTTAATCGGGTCTTGATTCGCTTGACGCTGCTG”, the binding signal was found to be 6.87 z-score with GST-Ap-NF-kB RHD, 8.77 z-score with GST-Co-NF-kB, 4.72 z-score with GST-Dm-Relish and 5.36 z-score in the experiment with GST-Aq-NF-kB.
Turning to “CCGATTAACATCACGGGATCTCCTGATGTTAATCGGGTCTTGATTCGCTTGACGCTGCTG”, the figures for the binding signal with GST-Ap-NF-kB RHD, in the experiment with GST-Dm-Relish and with GST-Aq-NF-kB were 2.16 z-score, 4.06 z-score and 3.77 z-score, respectively.
“CCGATTAACATCACGGGATGTCCTGATGTTAATCGGGTCTTGATTCGCTTGACGCTGCTG”: the binding signal with GST-Ap-NF-kB RHD turned out to be 1.47 z-score; in the experiment with GST-Dm-Relish it was 3.42 z-score; with GST-Aq-NF-kB, 3.06 z-score.
For “CCGATTAACATCACGGGATGCCCTGATGTTAATCGGGTCTTGATTCGCTTGACGCTGCTG”, the results for the binding signal with GST-Ap-NF-kB RHD, in the experiment with GST-Dm-Relish and with GST-Aq-NF-kB were 1.03 z-score, 5.65 z-score and 3.09 z-score, respectively.

The values are drawn from PMC5700166.
